Results reported in PubChem BioAssay (Tox21).
Values joined by “and” are separate entries in the source; they are usually repeats but may differ in a detail not shown here. Equal entries are not always repeated. Inconclusive results are not listed. More than one record can exist for a structure, and the calls need not agree. Active and inactive are the calls of the source. Unless noted, calls follow the shape of the dose curve; as a rule, active = well fitted curve in the direction sought with a large enough effect in the repeat runs; inconclusive = weak or mixed curves; inactive = no such curve, though single readings can be large; an effect the other way counts as inactive or inconclusive.

Key:
[1] = qHTS assay to identify small molecule agonists of the vitamin D receptor (VDR) signaling pathway - cell viability counter screen (AID 743224); also: series mostly up to about 63 µM; nearly all actives have a fitted effect of over 50% in size
Outline: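 Viability is measured in the same wells as the VDR-bla reporter assay: after 16 h compound treatment and 2 h substrate loading, CellTiter-Glo is added and luminescence read 30 min later.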

[2] = qHTS assay to identify small molecule antagonists of the vitamin D receptor (VDR) signaling pathway - cell viability counter screen (AID 743225); also: nearly all actives have a fitted effect of over 50% in size
Outline: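 Cells (VDR-UAS-bla HEK 293T) are plated, rested 4 h at 37C, dosed with compound and 3 nM final 1-alpha,25-dihydroxy vitamin D3, and incubated 16 h. Viability is taken from CellTiter-Glo luminescence in the reporter wells.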

[3] = qHTS assay to identify small molecule agonists of the NFkB signaling pathway (AID 1159509; active = well fitted curve in the direction sought with a large enough effect in the signal ratio in the repeat runs, not every such curve was filed as active; the % refers to the signal ratio; also: series mostly up to about 61 µM)
Outline: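 After overnight attachment, reporter cells received test compounds, DMSO or positive controls and were incubated 5 hr at 37 C. FRET substrate was then added for 1.5 hr at room temperature before dual-emission fluorescence reading.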

[4] = qHTS assay to identify small molecule agonists of the NFkB signaling pathway - cell viability counter screen (AID 1159515; calls by dose curve; also: series mostly up to about 61 µM; nearly all actives have a fitted effect of over 55% in size)
Outline: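 Multiplexed viability readout: after the 5 hr compound exposure and 1.5 hr FRET substrate step, CellTiter-Glo reagent went into the same NFkB-bla ME-180 wells; ATP luminescence was measured after 30 min at room temperature.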

[5] = qHTS assay to identify small molecule agonists of the endoplasmic reticulum stress response signaling pathway (AID 1159516; active = well fitted activation curve with a large enough effect in the signal ratio in the repeat runs, not every such curve was filed as active; the % refers to the signal ratio)
Outline: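 Tox21 10K library screened in quantitative HTS format on ESRE-bla HeLa cells, a beta-lactamase reporter under ER stress response element control; 5 hr treatment, FRET read.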

[6] = qHTS assay to identify small molecule agonists of the endoplasmic reticulum stress response signaling pathway - cell viability counter screen (AID 1159517; calls by dose curve; also: series mostly up to about 61 µM; nearly all actives have a fitted effect of over 50% in size)
Outline: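 Luminescence readout: CellTiter-Glo, 30 min RT, same wells as the ESRE-bla reporter read. HeLa ESRE-bla, 1,500 cells/well, o/n 37 C; cpd 5 hr 37 C/5% CO2.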

[7] = qHTS assay to identify small molecule antagonists of the retinoid-related orphan receptor gamma (ROR-gamma) signaling pathway - cell viability counter screen (AID 1159520); also: nearly all actives have a fitted effect of over 50% in size
Outline: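 Tet-on ROR gamma CHO cells (1,000/well) were plated 4 hr, given compounds in DMSO for 2 hr at 37 C, then induced with 1 uM final doxycycline for 16 hr. Viability was read as ATP by CellTiter-Glo luminescence after 30 min.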

[8] = qHTS assay to identify small molecule agonists of the AP-1 signaling pathway - cell viability counter screen (AID 1159525; calls by dose curve; also: nearly all actives have a fitted effect of over 55% in size)
Outline: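 ME-180 AP-1-bla, 2500 cells/well, Opti-MEM + 0.5% dialyzed FBS; overnight 37 °C; cpd 15-pt titration, 5 h 37 °C; CellTiter-Glo 30 min RT; luminescence read; normalised to TOAB and DMSO controls.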

[9] = qHTS assay to identify small molecule agonists of the AP-1 signaling pathway (AID 1159526; calls by dose curve)
[10] = target: Retinoic acid receptor RXR-alpha (Homo sapiens) (UniProt P19793); assay: qHTS assay to identify small molecule agonists of the RXR signaling pathway (AID 1159527; calls by dose curve; also: nearly all actives have a fitted effect of over 35% in size; also: potency is read from the fitted curve at half-maximal effect)
Outline: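 qHTS of the Tox21 10K library in GeneBLAzer RXR-alpha HEK 293T cells carrying a beta-lactamase reporter […]; 16 hr treatment, 9-cis retinoic acid as agonist control, FRET read-out.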

[11] = qHTS assay to identify small molecule agonists of the RXR signaling pathway - cell viability counter screen (AID 1159529)
Outline: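 Cell viability is measured by CellTiter-Glo luminescence, 30 min at room temperature, in wells already read for beta-lactamase. Engineered HEK 293T cells (RXR-alpha-UAS-bla) are dosed 16 hr at 37 C. Tetraoctyl ammonium bromide serves as positive control.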

[12] = qHTS assay to identify small molecule antagonists of the retinoid acid receptor (RAR) signaling pathway - cell viability counter screen (AID 1159551); also: nearly all actives have a fitted effect of over 35% in size
Outline: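 Cytotoxicity counter screen in C3RL4 cells: 6 h compound exposure with 1 uM retinol (final), viability from cellular ATP by luminescence.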

[13] = qHTS assay to identify small molecule antagonists of the retinoic acid receptor (RAR) signaling pathway (AID 1159552; also: nearly all actives have a fitted effect of over 50% in size; also: potency is read from the fitted curve at half-maximal effect)
Outline: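 Quantitative HTS in C3RL4 RARE-luciferase reporter cells. Compounds were added with 1 uM (final) retinol; luminescence was read after 6 hr.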

[14] = qHTS assay to identify small molecule agonists of the retinoic acid receptor (RAR) signaling pathway (AID 1159553)
Outline: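 Agonist activity was scored in C3RL4 cells bearing a retinoic acid response element luciferase construct. Cells were treated with compounds for 6 hr at 37 C, and luciferase signal was measured as luminescence.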

[15] = qHTS assay to identify small molecule antagonists of the estrogen related receptor (ERR) signaling pathway from Tox21 library - cell viability counter screen (AID 1224834); also: nearly all actives have a fitted effect of over 30% in size; also: potency is read from the fitted curve at half-maximal effect
Outline: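 Cytotoxicity of test substances is gauged in the same ERR cells used for the antagonist screen, after 17.5 h of compound treatment at 37 C, by CellTiter-Fluor fluorescence measured after 30 min.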

[16] = target: Luciferin 4-monooxygenase (Photinus pyralis) (UniProt P08659); assay: qHTS assay to identify small molecule inhibitors of firefly luciferase (AID 1224835); also: series mostly up to about 120 µM; nearly all actives have a fitted effect of over 25% in size
Outline: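 Quantitative HTS format; KM concentrations of both substrates. Purified P. pyralis FLuc activity quantified from luminescence images.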

[17] = qHTS assay to identify small molecule antagonists of the constitutive androstane receptor (CAR) signaling pathway - cell viability counter screen (AID 1224837); also: nearly all actives have a fitted effect of over 45% in size; also: potency is read from the fitted curve at half-maximal effect
Outline: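 Multiplexed cytotoxicity read-out for the CAR antagonist screen: double-stable HepG2-CYP2B6-hCAR cells co-treated with 50 nM CITCO (final) and compound over 15 concentrations, incubated 23 hr, then assessed by CellTiter-Fluor fluorescence.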

[18] = target: Nuclear receptor ROR-gamma (Homo sapiens) (UniProt P51449); assay: qHTS assay to identify small molecule antagonists of the retinoid-related orphan receptor gamma (ROR-gamma) signaling pathway (AID 1159521)
Outline: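 RORγ antagonism is scored from reduced reporter luminescence in Tet-on CHO cells. Induction used 1 uM final doxycycline hyclate for 16 h at 37 C, following a 2 h compound exposure.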

[19] = qHTS assay to identify small molecule agonists of the constitutive androstane receptor (CAR) signaling pathway - cell viability counter screen (AID 1224836); also: series mostly up to about 92 µM; nearly all actives have a fitted effect of over 45% in size
Outline: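 Counter screen multiplexed with the CAR reporter readout: HepG2 cells co-transfected with hCAR and the CYP2B6-2.2kb construct receive a 15-concentration compound series and 0.75 uM PK11195 (final), then CellTiter-Fluor fluorescence is read after 23 h.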

[20] = qHTS assay to identify small molecule antagonists of the estrogen related receptor (ERR) signaling pathway - cell viability counter screen (AID 1224818);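 also: series mostly up to about 46 µM; viability measured after 17.5 h of compound exposure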
Outline: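 Cells carrying the ERR pathway reporter were seeded and incubated for 6 hours before compound addition. After a 17.5-hour exposure at 37 C, live-cell protease activity was measured by CellTiter-Fluor fluorescence following 30 minutes of incubation.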

Measured: Potency

Sequence of Retinoic acid receptor RXR-alpha (Homo sapiens) (P19793 whole entry, looked up): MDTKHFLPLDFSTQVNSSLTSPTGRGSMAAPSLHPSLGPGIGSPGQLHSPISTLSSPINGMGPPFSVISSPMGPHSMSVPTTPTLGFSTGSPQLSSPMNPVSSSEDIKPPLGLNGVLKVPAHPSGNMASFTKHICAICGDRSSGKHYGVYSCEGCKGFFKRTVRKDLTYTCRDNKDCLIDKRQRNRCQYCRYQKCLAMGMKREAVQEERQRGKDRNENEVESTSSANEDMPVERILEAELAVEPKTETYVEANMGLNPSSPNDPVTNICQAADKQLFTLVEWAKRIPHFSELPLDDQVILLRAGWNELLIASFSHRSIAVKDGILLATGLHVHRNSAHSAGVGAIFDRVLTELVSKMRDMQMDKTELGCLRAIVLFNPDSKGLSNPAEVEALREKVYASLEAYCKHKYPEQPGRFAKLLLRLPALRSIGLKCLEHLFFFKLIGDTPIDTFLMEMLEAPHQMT
Sequence of Luciferin 4-monooxygenase (Photinus pyralis) (P08659 whole entry, looked up): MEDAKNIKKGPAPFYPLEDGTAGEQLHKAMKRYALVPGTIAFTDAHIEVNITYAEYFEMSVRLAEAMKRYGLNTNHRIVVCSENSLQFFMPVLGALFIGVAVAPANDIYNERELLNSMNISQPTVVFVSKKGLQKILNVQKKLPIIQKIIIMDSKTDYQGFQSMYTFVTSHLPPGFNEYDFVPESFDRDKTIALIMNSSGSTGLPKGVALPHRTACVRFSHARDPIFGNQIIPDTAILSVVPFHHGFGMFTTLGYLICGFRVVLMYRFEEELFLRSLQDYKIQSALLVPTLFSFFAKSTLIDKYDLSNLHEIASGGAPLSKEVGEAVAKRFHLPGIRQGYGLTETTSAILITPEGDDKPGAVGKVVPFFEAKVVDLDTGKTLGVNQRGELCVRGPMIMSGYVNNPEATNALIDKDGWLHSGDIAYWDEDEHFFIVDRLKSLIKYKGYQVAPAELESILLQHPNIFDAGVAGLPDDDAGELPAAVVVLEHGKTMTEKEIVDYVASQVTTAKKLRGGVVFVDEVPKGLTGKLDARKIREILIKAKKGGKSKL

COc1ccc(NC(C)=O)cc1N
not listed: [18] | [19] | [20]
inactive: all other assays above

COS(C)(=O)=O
not listed: [1] | [8] | [10] | [13] | [14] | [19] | [20]
inactive: all other assays above

CC1CCC2CC1C2(C)C (configuration not stated)
not listed: [8] | [10] | [13] | [14] | [20]
inactive: all other assays above

O=C(O)CC(C(=O)O)C(CC(=O)O)C(=O)O (configuration not stated)
not listed: [8] | [10] | [18] | [20]
inactive: all other assays above

Cc1ccc(S(N)(=O)=O)cc1
not listed: [8] | [18] | [19] | [20]
inactive: all other assays above

Cc1ccc(N(C)C)cc1
not listed: [1] | [8] | [18] | [19] | [20]
inactive: all other assays above

CCC(O)OC(O)CC (configuration not stated)
not listed: [10] | [18] | [20]
inactive: all other assays above

CN(C)CCOCCN(C)C
not listed: [1] | [8] | [10] | [13] | [14] | [20]
inactive: all other assays above

COc1cc(Cc2cnc(N)nc2N)cc(OC)c1OC
not listed: [1] | [8] | [10] | [18]
inactive: all other assays above

Cc1cnc(C(=O)NCCc2ccc(S(=O)(=O)NC(=O)NC3CCCCC3)cc2)cn1
not listed: [1] | [10] | [13] | [18]
inactive: all other assays above

CCCCC(CC)COC(=O)C(C#N)=C(c1ccccc1)c1ccccc1 (configuration not stated)
active: [13] 30.6 µM
not listed: [1] | [8] | [10] | [18] | [19] | [20]
inactive: all other assays above

CCOC(=O)NNc1nncc2ccccc12
not listed: [8] | [18] | [20]
inactive: all other assays above

Cc1cc(C)c(C)cc1C
not listed: [1] | [7] | [20]
inactive: all other assays above

C[Si](O[Si](C)(C)C)O[Si](C)(C)C
not listed: [8] | [13] | [14] | [19] | [20]
inactive: all other assays above

Nc1cc([N+](=O)[O-])ccc1O
active: [15] 48.6 µM and 30.5 µM | [17] 30.6 µM
inactive and 9.72 µM (active): [10]
not listed: [1] | [7] | [8] | [13] | [14] | [19] | [20]
inactive: all other assays above

O=C(O)c1ccc2c(c1)C(=O)OC2=O
not listed: [7] | [8] | [10] | [18] | [19] | [20]
inactive: all other assays above

C=CCOC(=O)c1ccccc1C(=O)OCC=C
not listed: [7] | [10] | [20]
inactive: all other assays above
